From PubChem BioAssay (NCI) come the findings set out here.

Common to all, as to assay: NCI-60 one-dose screen, 48 h (100 = growth as untreated, 0 = no growth, -100 = all killed)
One test relates to NCI-H23 lung. The following applies: 10 µM unless noted.
The subject of another test is NCI-H226 lung. The following applies: 10 µM unless noted.
The test system of another test is NCI-H322M lung. The following applies: 10 µM unless noted.
For a further test, the system named is HOP-62 NSCLC. The following applies: 10 µM unless noted.
A further test deals with NCI-H460 lung. The following applies: 10 µM unless noted.
In another test the test system is HOP-92 NSCLC. The following applies: 10 µM unless noted.
The next test concerns NCI-H522 lung. The following applies: 10 µM.
The next test concerns 786-0 renal. The following applies: 10 µM unless noted.
Another test concerns COLO 205 colon. The following applies: 10 µM unless noted.
The test system of the next test is A549/ATCC NSCLC. The following applies: 10 µM unless noted.

About 83,000 compounds went through this panel and 20% of them were active in at least one assay; those are over-represented in the sample as a whole.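 Plates (96-well) were seeded with cells, treated with compound at one concentration, and incubated for 48 hours before percent growth was determined.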 Unmarked numbers belong to inactive results. Calls of active or inactive are those of the source. How the source made its calls: active means growth percent below 10; inactive means the rest.

With `CSc1nc(Nc2ccc(S(=O)(=O)Nc3ccon3)cc2)c(C#N)c(-c2ccc(Cl)cc2)n1`, the growth in the test on NCI-H23 lung was 94.2%; in the test on NCI-H226 lung it was 95%; in the test on NCI-H322M lung it was 98.3%; in the test with HOP-62 NSCLC, 106%; with NCI-H460 lung, 112%; with HOP-92 NSCLC, 109%. For the same compound, the growth is 84.9% in the test on NCI-H522 lung, 94.7% with 786-0 renal and 108% in the test on COLO 205 colon.

For the compound `O=C(COc1ccc(/C=C2\Oc3ccc4ccccc4c3C2=O)cc1)c1ccc([N+](=O)[O-])cc1`, the growth in the test with NCI-H23 lung was 96.5%; in the test on NCI-H226 lung, 105%; in the test on NCI-H322M lung, 99.9%; with HOP-62 NSCLC, 118%; in the test with NCI-H460 lung, 104%; in the test with HOP-92 NSCLC, 96.7%. For the same compound, the values for the growth in the test with NCI-H522 lung, in the test with 786-0 renal and in the test with COLO 205 colon were 49%, 103% and 134%, respectively.

In the case of `BrC1CC(Br)c2c1c1c(c3c2C(Br)CC3Br)C(Br)CC1Br` (configuration not stated), the growth was 99.7% in the test on NCI-H23 lung; 101% in the test on NCI-H226 lung; 97.7% in the test with NCI-H322M lung; 103% in the test with HOP-62 NSCLC; 93.4% with NCI-H460 lung; 89.9% in the test on HOP-92 NSCLC. Further, the growth with NCI-H522 lung was 84.4%; with 786-0 renal, 116%; with COLO 205 colon it was 105%.

As for `O=c1[nH]cc(Nc2cc(Cl)c3nonc3c2[N+](=O)[O-])c(=O)[nH]1`, the growth with NCI-H23 lung was 91.2%; with NCI-H226 lung, 92.3%; in the test with NCI-H322M lung, 110%; in the test on HOP-62 NSCLC it was 102%; in the test with NCI-H460 lung it was 107%; in the test on HOP-92 NSCLC, 95.5%. For the same compound, the growth in the test on NCI-H522 lung was 98%; in the test on 786-0 renal, 105%; in the test on COLO 205 colon it was 109%.

Regarding `Cn1ccnc1C(=O)/C=C/c1ccc(C(=O)Nc2nc3ccccc3[nH]2)cc1`, the growth is 23.3% in the test with NCI-H23 lung; 82.4% in the test on NCI-H226 lung; 43.8% with NCI-H322M lung; 34.1% with HOP-62 NSCLC; 10.9% with NCI-H460 lung; 52.8% in the test with HOP-92 NSCLC. The figures for the growth with NCI-H522 lung, in the test on 786-0 renal and with COLO 205 colon were 58.6%, 23.6% and 55.1%, respectively.

As for `COc1ccc(-c2ccc(O)c(C(=O)/C=C/c3cc(OC)c(OC)c(OC)c3)c2)cc1`, the growth in the test on NCI-H23 lung was 72.7%; in the test with NCI-H226 lung, 99.1%; with NCI-H322M lung it was 81.8%; in the test on HOP-62 NSCLC it was 103%; in the test with NCI-H460 lung, 79.9%; in the test with HOP-92 NSCLC, 56%. Besides, the growth was 80.5% in the test on A549/ATCC NSCLC, 99.4% in the test with 786-0 renal and 83.7% with COLO 205 colon.

As to `N#Cc1c(-c2ccc(F)cc2)n2c(nc1=O)SC(=O)C2=O`, the growth with NCI-H23 lung is 98.6%; in the test on NCI-H226 lung, 87.2%; in the test with NCI-H322M lung, 104%; in the test with HOP-62 NSCLC it was 120%; in the test with NCI-H460 lung, 101%; in the test with HOP-92 NSCLC, 96.6%. Moreover, the results for the growth with NCI-H522 lung, in the test with 786-0 renal and with COLO 205 colon were 103%, 100% and 134%, respectively.

With `CC1c2ccccc2-c2ccccc2N1C` (configuration not stated), the growth in the test on NCI-H23 lung is 105%; in the test on NCI-H226 lung, 105%; in the test with NCI-H322M lung it was 101%; in the test on HOP-62 NSCLC, 100%; in the test on NCI-H460 lung, 105%; in the test on HOP-92 NSCLC, 86.1%. Besides, the growth in the test with NCI-H522 lung is 87.5%; with 786-0 renal it was 104%; with COLO 205 colon, 107%.

Regarding `C=C(CN1CCc2c([nH]c3ccccc23)C1)c1ccc(C(=O)Nc2ccon2)cc1`, the growth in the test with NCI-H23 lung is 85.9%; in the test on NCI-H226 lung it was 92.7%; with NCI-H322M lung, 125%; in the test on HOP-62 NSCLC it was 88.2%; in the test with NCI-H460 lung, 101%; in the test on HOP-92 NSCLC, 31.5%. Moreover, the growth with NCI-H522 lung was -15% (active); in the test on 786-0 renal, 96%; with COLO 205 colon, 83.6%.

Take `CCCCN1c2nc3ccccc3cc2Sc2cc3ccccc3nc21`: the growth with NCI-H23 lung was 97.6%; in the test on NCI-H226 lung, 93.2%; with NCI-H322M lung, 104%; in the test with HOP-62 NSCLC, 90.7%; in the test on NCI-H460 lung, 99%; with HOP-92 NSCLC it was 28.4%. Besides, the growth with NCI-H522 lung is 92.8%; with 786-0 renal it was 98.5%; in the test with COLO 205 colon it was 132%.

In the case of `COc1cc(/C=N/OC(=O)Nc2ccccc2)cc(OC)c1OC`, the growth in the test with NCI-H23 lung is 107%; with NCI-H226 lung, 96%; in the test with NCI-H322M lung, 92.2%; in the test with HOP-62 NSCLC it was 93.9%; with NCI-H460 lung, 109%; with HOP-92 NSCLC it was 74.6%. In addition, the growth in the test with NCI-H522 lung was 86.2%; with 786-0 renal, 103%; with COLO 205 colon, 107%.

In the case of `O=C(N/N=C/c1cccc(O)c1)c1ccc(C(F)(F)F)nc1Nc1cccc(C(F)(F)F)c1`, the growth is 13.4% in the test on NCI-H23 lung; 12.6% in the test with NCI-H226 lung; -6.79% (active) in the test on NCI-H322M lung; -32.9% (active) in the test with HOP-62 NSCLC; 11.5% in the test with NCI-H460 lung; -28.4% (active) in the test on HOP-92 NSCLC. Also, the growth with NCI-H522 lung is -7.57% (active); in the test with 786-0 renal it was -13.8% (active); in the test on COLO 205 colon, -0.875% (active).

For the compound `O=C(O)c1ccc(CNS(=O)(=O)c2ccc3ccccc3c2)cc1`, the growth in the test with NCI-H23 lung is 119%; in the test with NCI-H226 lung it was 100%; in the test with NCI-H322M lung it was 114%; with HOP-62 NSCLC it was 112%; with NCI-H460 lung, 120%; in the test with HOP-92 NSCLC it was 132%. Moreover, the growth in the test on NCI-H522 lung is 104%; in the test with 786-0 renal it was 106%; in the test with COLO 205 colon, 105%.
